Data as given in PubChem BioAssay (NCATS).
Results filed as inconclusive are left out. Values without a mark were called inactive. Calls follow the shape of the dose curve; as a rule, active = well fitted inhibition curve with a large enough effect; inconclusive = small, poorly fitted or top-dose-only effect; inactive = flat fitted curve, though single readings scatter.

assay: qHTS profiling for inhibitors of Plasmodium falciparum proliferation (AID 504749);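 also: 0% = DMSO vehicle and full inhibition = artemisinin control; nearly all actives have a fitted effect of over 60% in size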; conditions: P. falciparum in erythrocytes, SYBR Green DNA, 72 h; at 12.8 µM (top of the series); parasite line A
In short: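 Fluorescence of SYBR Green-bound parasite DNA, read at 485/535 nm, served as the growth measure. Infected erythrocytes were cultured with compound 72 h; artemisinin (0.29 uM) and DMSO wells defined the normalization range.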

| SMILES | activity, negative = inhibition [%] |
| --- | --- |
| NC(N)=NS(=O)(=O)c1ccc(N)cc1 | 8.93 |
| CCS(=O)(=O)CCn1c([N+](=O)[O-])cnc1C | -2.71 |
| CN/C(=C\[N+](=O)[O-])NCCSCc1csc(CN(C)C)n1 | 4.23 |
| CC(C)(C)C(=O)OCOC(=O)[C@@H]1N2C(=O)[C@@H](NC(=O)[C@H](N)c3ccccc3)[C@H]2SC1(C)C | -1.26 |
| CCc1cccc(CC)c1NC(=O)CN(CC(=O)O)CC(=O)O | 1.37 |

same assay, conditions: P. falciparum in erythrocytes, SYBR Green DNA, 72 h; at 12.8 µM (top of the series); parasite line B

| SMILES | activity, negative = inhibition [%] |
| --- | --- |
| NC(N)=NS(=O)(=O)c1ccc(N)cc1 | 8.43 |
| CCS(=O)(=O)CCn1c([N+](=O)[O-])cnc1C | -11.1 |
| CN/C(=C\[N+](=O)[O-])NCCSCc1csc(CN(C)C)n1 | 7.76 |
| CC(C)(C)C(=O)OCOC(=O)[C@@H]1N2C(=O)[C@@H](NC(=O)[C@H](N)c3ccccc3)[C@H]2SC1(C)C | -15.3 |
| CCc1cccc(CC)c1NC(=O)CN(CC(=O)O)CC(=O)O | 6.7 |
